Experimental data from the supplement of paper PMC12645437, “Orthogonal IMiD-Degron Pairs Induce Selective Protein Degradation in Cells” (ACS Chemical Biology, 2025).
Over roughly 8,300 sequences, “log2 fold change of degron read counts, EGFP-low vs EGFP+ sorted cells (limma voom), compound-induced degradation” has its median near -1.1; the highest 2% begin near 3.2. Shown is part of a subset that was picked to be rich in the highest values.

T1: CRBN, Q96SW2
T1 chain: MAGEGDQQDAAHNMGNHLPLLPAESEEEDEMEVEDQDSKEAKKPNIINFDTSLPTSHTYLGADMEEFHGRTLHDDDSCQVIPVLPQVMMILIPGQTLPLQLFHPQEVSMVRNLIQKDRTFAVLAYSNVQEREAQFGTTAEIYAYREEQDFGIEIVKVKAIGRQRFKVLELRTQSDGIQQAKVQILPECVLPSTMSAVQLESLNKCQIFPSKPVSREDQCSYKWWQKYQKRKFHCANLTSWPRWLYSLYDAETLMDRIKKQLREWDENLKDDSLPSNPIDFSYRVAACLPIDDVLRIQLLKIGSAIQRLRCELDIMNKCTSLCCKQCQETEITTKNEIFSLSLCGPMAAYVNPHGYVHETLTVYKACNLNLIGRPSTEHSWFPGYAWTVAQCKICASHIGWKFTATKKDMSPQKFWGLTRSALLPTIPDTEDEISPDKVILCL


Target: T1, CRBN, Q96SW2
Test: log2 fold change of degron read counts, EGFP-low vs EGFP+ sorted cells (limma voom), compound-induced degradation; higher = more compound-induced degradation of the degron-EGFP fusion; degrons are variants of IKZF1/3 zinc finger 2; compound dose not given here
Conditions: Jurkat, 18 h
[1] = compound: compound 19 (5-tert-butyl-thalidomide)
[2] = compound: compound 22 (5-morpholino-thalidomide)
[3] = compound: compound 33 (diphenyl IMiD analogue)
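Note: pooled lentiviral library of zinc finger degron-EGFP fusions in mCherry-positive Jurkat cells, FACS-sorted after compound exposure, with degron abundance counted by next-generation sequencing.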

Row | Sequence | log2 fold change of degron read counts [1] | log2 fold change of degron read counts [2] | log2 fold change of degron read counts [3] | log2 fold change of degron read counts (compound: thalidomide)
1 | FWCPICGRHFTQKGNLLRHIKL [46F_47W_49P_50I_52G_53R_54H_55F_67L_, Q9UKT9] | 0.105 | 0.12 | -0.0382 | -0.795
2 | FTCNQCGANFTQKGNLLRHIKL [46F_47T_49N_50Q_52G_53A_54N_55F_67L_, Q9UKT9] | -2.31 | -1.9 | -1.02 | -1.51
3 | FCCEQCGAQFTQKGNLLRHIKL [46F_47C_49E_50Q_52G_53A_54Q_55F_67L_, Q9UKT9] | -0.606 | -1.61 | 0.54 | -0.701
4 | FFCDVCGAGFTQKGNLLRHIKL [46F_47F_49D_50V_52G_53A_54G_55F_67L_, Q9UKT9] | 2.13 | 0.815 | -0.261 | -2.07
5 | FICEICGRFFTQKGNLLRHIKL [46F_47I_49E_50I_52G_53R_54F_55F_67L_, Q9UKT9] | -1.91 | -1.81 | -0.249 | -0.59
6 | FRCNICGAFFTQKGNLLRHIKL [46F_47R_49N_50I_52G_53A_54F_55F_67L_, Q9UKT9] | -1.52 | -1.67 | -0.33 | 0.791
7 | FTCEQCGATFTQKGNLLRHIKL [46F_47T_49E_50Q_52G_53A_54T_55F_67L_, Q9UKT9] | -2.43 | -0.729 | 0.386 | 0.407
8 | LCCPICGFTCTQKGNLLRHIKL [46L_47C_49P_50I_52G_53F_54T_55C_67L_, Q9UKT9] | 2.3 | 2.71 | 3.14 | 3.38
9 | LNCPICGFTCTQKGNLLRHIKL [46L_47N_49P_50I_52G_53F_54T_55C_67L_, Q9UKT9] | 2.24 | 1.48 | 1.4 | 1.99
10 | LDCPICGFTCTQKGNLLRHIKL [46L_47D_49P_50I_52G_53F_54T_55C_67L_, Q9UKT9] | 1.14 | 0.297 | 1.7 | 2.41
11 | FFCNQCGHLFTQKGNLLRHIKL [46F_47F_49N_50Q_52G_53H_54L_55F_67L_, Q9UKT9] | -1.66 | -2.07 | -1.87 | -1.3
12 | FSCDICGAAFTQKGNLLRHIKL [46F_47S_49D_50I_52G_53A_54A_55F_67L_, Q9UKT9] | 2.34 | 2.19 | 1.4 | 0.487
13 | FYCPICGAQFTQKGNLLRHIKL [46F_47Y_49P_50I_52G_53A_54Q_55F_67L_, Q9UKT9] | 3.2 | 3.56 | 2.65 | 1.7
14 | FKCPICGAQFTQKGNLLRHIKL [46F_47K_49P_50I_52G_53A_54Q_55F_67L_, Q9UKT9] | -0.0361 | -1.47 | -1.09 | 0.0895
15 | FVCPICGAQFTQKGNLLRHIKL [46F_47V_49P_50I_52G_53A_54Q_55F_67L_, Q9UKT9] | 0.269 | 3.03 | 2.65 | 2.8
16 | FRCPICGAQFTQKGNLLRHIKL [46F_47R_49P_50I_52G_53A_54Q_55F_67L_, Q9UKT9] | -0.000477 | 0.626 | 1.17 | 1.41
17 | FECPICGAQFTQKGNLLRHIKL [46F_47E_49P_50I_52G_53A_54Q_55F_67L_, Q9UKT9] | -0.254 | -0.469 | 2.11 | 2.88
18 | FTCPICGAQFTQKGNLLRHIKL [46F_47T_49P_50I_52G_53A_54Q_55F_67L_, Q9UKT9] | 0.221 | 2.57 | 2.32 | 3.06
19 | FWCPICGAQFTQKGNLLRHIKL [46F_47W_49P_50I_52G_53A_54Q_55F_67L_, Q9UKT9] | 3.01 | 3.69 | 2.52 | 1.76
20 | FSCPICGAQFTQKGNLLRHIKL [46F_47S_49P_50I_52G_53A_54Q_55F_67L_, Q9UKT9] | 2.37 | 2.25 | 1.87 | 1.54
21 | FFCPICGAQFTQKGNLLRHIKL [46F_47F_49P_50I_52G_53A_54Q_55F_67L_, Q9UKT9] | 3.07 | 3.66 | 2.49 | 1.8
22 | FACPICGAQFTQKGNLLRHIKL [46F_47A_49P_50I_52G_53A_54Q_55F_67L_, Q9UKT9] | 3.33 | 2.33 | 1.68 | 1.29
23 | FMCPICGAQFTQKGNLLRHIKL [46F_47M_49P_50I_52G_53A_54Q_55F_67L_, Q9UKT9] | 0.245 | 1.26 | 2.62 | 1.97
24 | FICPICGAQFTQKGNLLRHIKL [46F_47I_49P_50I_52G_53A_54Q_55F_67L_, Q9UKT9] | -0.147 | 2.86 | 2.84 | 2.97
